# Marburg entry inh = qHTS for inhibitors of binding or entry into cells for Marburg Virus. Marburg virus pseudotyped entry inhibition, cell reporter. Potency, µM (series often up to 37.8 µM), for inactives: top-dose activity change, negative = inhibition, usual class: inhibitors. actives 1.8% (n = 300,000). AID 540276, 2011; calls by dose curve; tested in HEK293 cells; note: potency is the fitted concentration of half-maximal effect; % is set by controls: 0 for no effect and ±100 for the full control effect
# Shiga toxin inh = A qHTS for Small Molecule Inhibitors of Shiga Toxin; inhibition, % at 38.7 µM; actives 9.2% (n = 290,000); AID 2315, 2010; Vero cells, Shiga toxin protein synthesis inhibition reporter; in the data active = inhibition mostly above about 28%, no sharp cut-off; inactive = mostly below about 43%; note: 0% is about no effect
# CHX counter-1 = Cycloheximide Counterscreen for Small Molecule Inhibitors of Shiga Toxin; AID 2314, 2010; actives 12% (n = 300,000); max response, %; cell reporter, cycloheximide protein synthesis inhibition counterscreen; in the data active = max response mostly above about 13%, no sharp cut-off; inactive = mostly below about 14%; note: read at 38.3 µM for the half of the compounds with a filed dose; 0% is about no effect
# Lassa entry inh = qHTS for Inhibitors of binding or entry into cells for Lassa Virus | AID 540256, 2011 | Potency, µM (top dose mostly 37.9 µM), for inactives: at the highest dose activity change, negative = inhibition, usual class: inhibitors | actives 1.2% (n = 300,000) | Lassa virus pseudotype entry inhibition, cell reporter; calls by dose curve; tested in HEK293 cells; note: potency is the fitted concentration of half-maximal effect; % is set by controls: 0 for no effect and ±100 for the full control effect; nearly all actives have a fitted effect of over 50% in size
# CHX counter-2 = Cycloheximide Counterscreen for Small Molecule Inhibitors of Shiga Toxin (Confirmatory) | actives 3% (n = 510) | shares compounds with Shiga toxin inh | Cycloheximide counterscreen, protein synthesis reporter, Shiga toxin assay | AID 2318, 2010 | Potency, µM (highest dose often 38.3 µM), for the others: at the top dose activity (activation), hits mostly activators; calls by dose curve; note: potency is the fitted concentration of half-maximal effect; 0% is about no effect
# * marks the source's active call; other numbers are inactive results; ? = inconclusive; . = no result given; [ ] = dose if it differs, or a comment. Hits are enriched below; roughly 12% of the tested compounds scored in any of these assays.
SMILES,Marburg entry inh,Shiga toxin inh,CHX counter-1,Lassa entry inh,CHX counter-2
Oc1ccccc1/C=N/Nc1nn[nH]n1,.,15,-3,.,.
Cc1cccc(OCCCC(=O)Nc2nccs2)c1C,2%[46.1 µM],29*,7,4%[46.1 µM],-2%
COc1cccc(/C=C/C(=O)c2cccc([N+](=O)[O-])c2)c1OC,?,60*,11,?,-2%
O=C(Cc1c(F)cccc1Cl)c1ccc(O)cc1O,-17%,101*,0,13%,-3%
N#Cc1ccc(COC(=O)c2cnc3ccccc3n2)cc1,3%[46.1 µM],21,-4,10%[46.1 µM],.
Cc1cc2nc(CCN3CCOCC3)n(S(=O)(=O)c3ccc(C(C)(C)C)cc3)c2cc1C,6%,38*,12,?,?
Cc1ccc(Cl)cc1N1CCN(C(=O)c2cc(S(=O)(=O)N3CCC(C)CC3)cn2C)CC1,.,.,.,-5%[46.1 µM],.
Cc1cc(NC(=O)c2ccc(-c3ccc(Br)cc3)o2)cc(-c2nc3ncccc3o2)c1O,-9%[46.1 µM],.,.,2%[46.1 µM],.
Cc1cccn2cc(CCNC(=O)Cc3cccs3)nc12,4%[46.1 µM],11,0,-5%[46.1 µM],.
Cc1ccc(-c2nnc(Nc3ccc4c(c3)OCO4)c3ccccc23)cc1S(=O)(=O)NC(C)C,?,-8,-2,?,.
COc1cc(/C=C2/C(=O)c3cccc([N+](=O)[O-])c3C2=O)c(Br)cc1O,?,61*,4,-9%,?
CC(=O)Nc1ccc(C2(O)COc3ccccc3O2)cc1 (stereo not drawn),3%,132*,14,-15%,5%
COc1cccc2c1C(=O)c1c(O)c3c(c(O)c1C2=O)C[C@@](O)(C(=O)CO)C[C@@H]3O[C@H]1C[C@H](N)[C@H](O)[C@H](C)O1,0.73µM*,38*,10*,0.37µM*,0%[76.6 µM]
Cc1ccc(S(=O)(=O)NC(=O)Nc2ccc(Cl)cn2)cc1,-1%,20,0,0%,.
Cc1ccc(C(=O)N/N=C\C2CC=CCC2)cc1[N+](=O)[O-] (stereo not drawn),.,-5,8,.,.
COc1ccccc1NC(=O)Nc1cc(F)ccc1F,.,132*,16,.,?
O=C(NN=Cc1cccc2ccccc12)C(=O)NN=Cc1cccc2ccccc12,?,.,.,17%[46.1 µM],.
COC(=O)c1ccc(-c2ncc(-c3cccc4ccccc34)o2)cc1,?,34*,2,24%,10µM*
Cc1nonc1OCCCNc1ccc([N+](=O)[O-])cc1Cl,13%[46.1 µM],116*,14,5%,?
O=C(CN1CCN(c2ncc(C(F)(F)F)cc2Cl)CC1)NC(=O)NCc1ccccc1,-2%,68*,2,-21%,0%
Nc1nc(-c2ccc3c(c2)CCC(=O)N3)cs1,?,42*,7,0%[46.1 µM],?
O=C(Nc1ccc(O)cc1)/C(=C\C=C\c1ccccc1)NC(=O)c1ccccc1,.,30*,3,.,1%
CS(=O)(=O)C1=NSC2=NC(=O)/C(=C\c3ccc(OC(=O)c4ccco4)c(Br)c3)C(=N)N21,.,-11,4,.,.
COCC(=O)N1CCC(Oc2ccc(C(=O)N(C)C3CCCCC3)cc2)CC1,.,-3,-4,.,.
CCCCn1c2c(c(=N)c3c1CCC3)CCC2,?,-21,-2,?,.
SMILES,Marburg entry inh,Shiga toxin inh,CHX counter-1,Lassa entry inh,CHX counter-2
Cc1ccc(O)c(NC(=O)c2cc(C)no2)c1,9%[46.1 µM],38*,1,-18%[46.1 µM],6%
CC(=O)[C@@H]1[C@@H]2C(=O)N(c3ccc(F)c(Cl)c3)C(=O)[C@@H]2C2c3ccccc3C=CN21 (stereo partly drawn),.,active,-3,.,-1%
O=C(Nn1cnc2ccccc2c1=O)c1ccc([N+](=O)[O-])cc1,?,-6,-1,0%,.
Cc1cc(C)nc(Sc2ccc3nnnn3n2)n1,14%,31*,10,26%,9%
CCOC(=O)C1=C(C)N=C2S[C@H](C)C(=O)N2[C@@H]1c1ccc(OC(C)=O)c(OC)c1,-13%,.,.,.,.
C/C(N)=C(/C#N)C(=O)COC(=O)COc1ccc(Cl)cc1,4%[46.1 µM],3,-1,19%[46.1 µM],.
COc1ccccc1C(=O)NC1CCN(C(=S)NCCc2ccccc2)CC1,?,30,-4,?,.
COc1cccc(/C=C/C(=O)c2cccc([N+](=O)[O-])c2)c1,?,51*,7,5%,0%
O=C(c1cccc(Oc2ccccc2)c1)N1CCOCC1,.,6,2,.,.
